Compound activity as filed in PubChem.
FAK blocker = FAK kinase inhibitors, primary screen, biochemical; inhibition, %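 (tested at 7 µM)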; biochemical FAK kinase activity assay; AID 727, 2007; actives 0.84% (n = 97,000); in the data active = inhibition above about 19%
ERa SRC1 inh = ERα–SRC-1 coactivator interaction inhibitors, primary screen, biochemical, TR-FRET, ERα LBD, estradiol-bound. TR-FRET ER-alpha LBD / SRC-1 peptide. inhibition, % at 25.6 µM. Estrogen receptor (Homo sapiens), P03372. AID 629, 2007. actives 1.7% (n = 86,000); in the data active = inhibition above about 50%
ERa coact pot = enhancers of ERα–SRC-1 coactivator binding, primary screen, biochemical, TR-FRET, ERα LBD, low estradiol; Estrogen receptor (Homo sapiens), P03372; TR-FRET ERalpha-LBD/SRC-Cy5 coactivator binding, 2 h; 100 = basal binding, no effect; coactivator binding (% of control), % at 25.6 µM; actives 1.3% (n = 86,000); in the data active = activity above about 200%;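 note: binding measured in presence of low estradiol as agonist stimulus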
Smad3 FoxH1 inh = Smad3/FoxH1 peptide binding inhibitors, primary screen, biochemical, TR-FRET. Mothers against decapentaplegic homolog 3 (Homo sapiens), P84022. TR-FRET Smad3/Dy647-FoxH1 peptide binding, europium anti-His. inhibition, % at 25 µM. actives 0.29% (n = 88,000);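 active = compounds that reduce the energy-transfer binding signal between the protein and its labelled peptide by more than half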
Target sequence (P84022 whole entry, looked up): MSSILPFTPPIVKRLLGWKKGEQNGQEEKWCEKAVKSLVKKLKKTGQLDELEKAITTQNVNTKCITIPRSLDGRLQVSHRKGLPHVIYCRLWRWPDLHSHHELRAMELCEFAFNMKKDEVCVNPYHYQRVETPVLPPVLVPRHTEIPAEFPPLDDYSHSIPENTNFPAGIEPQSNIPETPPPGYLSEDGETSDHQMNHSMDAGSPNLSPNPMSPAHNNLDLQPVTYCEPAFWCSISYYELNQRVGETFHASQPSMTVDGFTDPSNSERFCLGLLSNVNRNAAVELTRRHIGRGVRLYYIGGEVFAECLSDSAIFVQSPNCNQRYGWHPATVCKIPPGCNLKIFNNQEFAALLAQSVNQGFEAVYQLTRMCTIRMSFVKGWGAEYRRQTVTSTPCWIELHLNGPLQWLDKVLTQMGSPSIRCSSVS
ERb coact inh = inhibitors of ERβ-SRC1 coactivator interaction, primary screen, biochemical, TR-FRET, ERβ LBD, SRC-1 peptide; TR-FRET ER-beta LBD / SRC1-Cy5 peptide binding; receptor agonist-loaded with 1 µM estradiol; actives 1.3% (n = 86,000); inhibition, % at 25.6 µM;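 active = compounds whose percent inhibition of the receptor-coactivator binding signal exceeds about 50% in the single-dose screen, limit read from the data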
Of the large screens only hits and unclear results are named; the others gave an inactive call; [ ] = another dose, or the depositor's remark. Shown are actives, neighbours in structure and some others; about 3.3% of the full set was active somewhere.

Cc1cc(NC(=O)C(C)C)ncc1NC(=O)Cc1ccccc1	none
CCCc1cc(COC)c(C#N)c(=O)[nH]1	none (no result: FAK blocker, ERa SRC1 inh, ERa coact pot, ERb coact inh)
O=C(O)CNCCc1ccccc1	none (no result: FAK blocker, ERa SRC1 inh, ERa coact pot, ERb coact inh)
COc1cccc(NC(=O)C2CCCN(S(=O)(=O)c3ccc(-n4cnnn4)cc3)C2)c1 (stereo not given)	none (no result: FAK blocker)
CN(C)c1ccc(O)c2c1CC1CC3[C@@H](N(C)C)C(=O)C(C(N)=O)=C(O)[C@]3(O)C(=O)C1=C2O (stereo not given in full)	ERa SRC1 inh 98[fluorescence artefact?], Smad3 FoxH1 inh 55[fluorescence artefact?], ERb coact inh 100[fluorescence artefact?] (no result: FAK blocker)
CCOc1ccc(Cn2nnc(C(=O)Nc3cc(C)cc(C)c3)c2N)cc1	none
COC(=O)c1cc2n(n1)CCN(Cc1ccc(OC)cc1)C2=O	none (no result: ERa SRC1 inh, ERa coact pot, Smad3 FoxH1 inh, ERb coact inh)
Cc1nc2c(c(=O)n1CC1CCCO1)c1nc3ccccc3nc1n2CCC(C)C (stereo not given)	ERa SRC1 inh 76 (no result: FAK blocker)
COc1cccc2cc(C(C)=O)c(=O)oc12	none
Oc1cc(O)c2c(c1)O[C@@H](c1ccc(O)c(O)c1)[C@H](O[C@@]1(c3cc(O)c(O)c(O)c3)Oc3cc(O)cc(O)c3[C@H](O)[C@H]1O)C2	none (no result: FAK blocker, ERa SRC1 inh, ERa coact pot, ERb coact inh)
CCOC(=O)CCC(NC(=O)c1ccc(NCN2C(=O)CCC2=O)cc1)C(=O)OCC (stereo not given)	ERb coact inh 54.0
COc1ccc(OC)c(/C=N/c2oc(-c3ccco3)c(-c3ccco3)c2C#N)c1	ERa SRC1 inh 62.1, ERb coact inh 72.7
CCOC(=O)C1=C(C)OC(N)=C(C#N)C1c1cc2cc(C)ccc2nc1N1CCCCC1 (stereo not given)	ERa coact pot 318[fluorescence artefact?]
C=CCc1cccc2cc(C(=O)OCC(=O)c3ccccc3)c(=O)oc12	none
C[N+](C)(C)c1ncnc2c1ncn2[C@@H]1CCCCO1	none (no result: FAK blocker, ERa SRC1 inh, ERa coact pot, ERb coact inh)
COC(=O)CSC1=NS(=O)(=O)c2ccccc21	none
COc1ccc(C(C)C)cc1S(=O)(=O)Nc1ccc(Cl)cn1	ERb coact inh 74[fluorescence artefact?]
CCOC(=O)c1c(NC(C)=O)sc2c(O)c(CN3CCN(CC)CC3)ccc12	ERa SRC1 inh 53.7[fluorescence artefact?]
N#C/C(=C(\O)Cc1ccccc1)c1nc2ccccc2[nH]1	ERa coact pot 408.8[fluorescence artefact?]
Cc1ccc(C(=O)Nc2nc3ccccc3c(=O)s2)cc1	ERb coact inh 60
O=[N+]([O-])c1cccc(/C=N/NC2=CS(=O)(=O)C=C2)c1	none (no result: FAK blocker, ERa SRC1 inh, ERa coact pot, ERb coact inh)
CCOc1ccc2nc3c(cc2c1)CN(CCOC)C(=NCCOC)S3	ERa coact pot 483[fluorescence artefact?]
COc1cc(-c2noc(-c3cccc(Cl)c3)n2)cc(OC)c1OC	ERa coact pot 233
COc1ccc(CNC(=O)c2nnn(Cc3ccc(OC)cc3)c2N)cc1	ERa coact pot 208.4
CCOC(=O)c1c(C)[nH]c2cc(Br)c(O)cc12	none (no result: FAK blocker)
CSc1cc(-c2ccc(Cl)cc2)c(C(=O)N2CCCC2)s1	none (no result: ERa SRC1 inh, ERa coact pot, Smad3 FoxH1 inh, ERb coact inh)
CCc1nc(SCCO)c2oc3ccccc3c2n1	none
O=Cc1ccc2oc3nc4n(c(=O)c3c(=O)c2c1)CCCS4	ERa SRC1 inh 66, ERb coact inh 58
Cc1ccc(S(=O)(=O)c2cc3c(=O)n4ccccc4nc3n(Cc3ccco3)c2=N)cc1	ERb coact inh 63[fluorescence artefact?]
Cc1nnc(Oc2ccccc2)c2ccccc12	none
Cc1ccc2nc(SCC(=O)Nc3ccccc3N3CCOCC3)c(C#N)cc2c1	ERa coact pot 217[fluorescence artefact?]
Cc1ccc(CNC(=O)c2cc3c(=O)n4ccccc4nc3n(Cc3ccco3)c2=N)cc1	ERa SRC1 inh 82[fluorescence artefact?], ERb coact inh 55[fluorescence artefact?] (no result: FAK blocker)
O=C(O)C1Nc2c(O)cccc2C2C=CCC12 (stereo not given)	ERa SRC1 inh 99[fluorescence artefact?], ERb coact inh 99[fluorescence artefact?] (no result: FAK blocker)
Cc1ccc(S(=O)(=O)c2cc3c(=O)n4cccc(C)c4nc3n(CC3CCCO3)c2=N)cc1 (stereo not given)	ERa coact pot 290 (no result: FAK blocker)
O=C(O)/C=C/C(=O)Nc1ncn[nH]1	none (no result: FAK blocker, ERa SRC1 inh, ERa coact pot, ERb coact inh)
COC(=O)C1CCN(C(=O)Cc2ccc(OC)c(OC)c2)CC1	none
COc1cc(-c2nc(-c3cccc(C)c3)no2)cc(OC)c1OC	none
O=C(COc1ccc(F)cc1)Nc1ccc(-n2cnnn2)cc1	none
Cc1ccc(C(C)C)c(OCC(=O)OCc2c(C)noc2C)c1	ERb coact inh 51.4[fluorescence artefact?]
COc1ccc(C2N=C(c3ccccc3)C(C)(C)N2O)cc1 (stereo not given)	none
Cc1ccc2nc(NC(=O)CSCc3ccccc3)sc2c1	ERb coact inh 85[fluorescence artefact?]
C=CCn1c(SCC(=O)c2c(N)n(CCC)c(=O)n(C)c2=O)nc2sc(CC)cc2c1=O	ERa coact pot 445.2[fluorescence artefact?]
CCOc1ccc(C2C=C(c3ccccc3)Nc3ncnn32)cc1 (stereo not given)	none
CN(C)c1ccc2nc3c(C(=O)O)cc(=O)c(O)c-3oc2c1	none (no result: FAK blocker, ERa SRC1 inh, ERa coact pot, ERb coact inh)
COc1ccc(-c2nc(Cn3c(SCc4ccc(C)cc4)nc4ccncc43)c(C)o2)cc1OC	ERa coact pot 217
CCOC(=O)C1=C(C)OC(N)=C(C#N)C1c1cc2ccccc2nc1N1CCCCC1 (stereo not given)	none
O=C1C[C@H]2C(=O)[C@@H]1[C@@H](C(=O)O)[C@H]2C(=O)O	none (no result: FAK blocker, ERa SRC1 inh, ERa coact pot, ERb coact inh)
O=C1C(Cl)=C(Nc2ccc(S(=O)(=O)Nc3ccccn3)cc2)C(=O)c2ccccc21	Smad3 FoxH1 inh 99.3 (no result: FAK blocker, ERa SRC1 inh, ERa coact pot, ERb coact inh)
FC(F)(F)c1cccnc1N1CCN(c2ncnc3nc[nH]c23)CC1	ERa SRC1 inh 56[fluorescence artefact?] (no result: FAK blocker)
CCSC(SCC)[C@H](O)[C@@H](O)[C@H](O)[C@H](O)CO	ERa coact pot 775[fluorescence artefact?] (no result: FAK blocker)
COc1ccc2nc(SCC(=O)Nc3ccc(S(=O)(=O)N4CCCC4)cc3)c(C#N)cc2c1	ERa coact pot 509[fluorescence artefact?]
Cn1c(=O)c2[nH]c(CS(=O)(=O)Cc3nc4c([nH]3)c(=O)n(C)c(=O)n4C)nc2n(C)c1=O	none (no result: FAK blocker, ERa SRC1 inh, ERa coact pot, ERb coact inh)
Cc1ccc(NS(=O)(=O)c2ccc3c(c2)oc(=O)n3C)cc1F	ERa coact pot 221.2
O=C(CCCN1C(=O)c2ccccc2C1=O)Nc1c(C(=O)C2CC2)oc2ccccc12	none
Cc1cccn2c(=O)c3cc(C(=O)NCc4ccco4)c(=N)n(C(C)C)c3nc12	none
C[C@@H](SCc1ccccc1)C(=O)O	none (no result: FAK blocker, ERa SRC1 inh, ERa coact pot, ERb coact inh)
CCCC(=O)N(CCN(C(=O)CCC)c1ccccc1)c1ccccc1	none
Cc1c(/C=N/n2cnnc2)c2ccccc2n1CCOc1ccc(Cl)cc1	ERa SRC1 inh 52.6
COc1ccc(C(=O)Nc2ccccc2C(=O)N(Cc2ccco2)C(C(N)=O)C(C)C)cc1 (stereo not given)	ERa SRC1 inh 57[fluorescence artefact?]
CN(C)C(=O)c1ccccc1-c1ccccc1	ERa coact pot 241
CC(=O)C1=C(O)C(=O)N(c2nnn(C)n2)C1c1cccs1 (stereo not given)	ERb coact inh 79[fluorescence artefact?]
CCN1C(=O)c2cccc3c(NC(=O)c4ccc5c(c4)OCCO5)ccc1c23	ERa coact pot 254.6 (no result: FAK blocker)
Nc1nc(SCC(=O)Nc2ccccc2Sc2ccccc2)n[nH]1	none (no result: ERa SRC1 inh, ERa coact pot, Smad3 FoxH1 inh, ERb coact inh)
